We go through seven compounds from PubChem BioAssay (Tox21).

A short description of assay [1]: qHTS assay for small molecules that induce genotoxicity in human embryonic kidney cells expressing luciferase-tagged ATAD5 (AID 651632). Further: nearly all actives have a fitted effect of over 15% in size. In outline:
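Concentration-response screen for ATAD5 upregulation in HEK293T luciferase reporter cells; 16 hr treatment at 37C, then luminescence after 30 min with Amplite at room temperature.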
A general note: qHTS replaces the single test concentration by a dilution series.

The nature of assay [2]: qHTS assay for small molecule agonists of the p53 signaling pathway - cell viability (AID 651633; calls by dose curve; further: nearly all actives have a fitted effect of over 30% in size; further: potency means the concentration at half of the fitted maximal effect). In short, it runs like this:
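p53RE-bla cells, seeded at 4,000 per well and rested 5 h at 37 C/5% CO2, received compounds in DMSO for 16 h at 37 C. CellTiter-Glo was then added, and luminescence was read after 30 min at room temperature to gauge cytotoxicity.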

A short description of assay [3]: qHTS assay for small molecules that induce genotoxicity in human embryonic kidney cells expressing luciferase-tagged ATAD5 - cell viability (AID 651634; calls by dose curve; further: nearly all actives have a fitted effect of over 25% in size; further: potency means the concentration at half of the fitted maximal effect). In short, it runs like this:
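15.5 hr compound or vehicle exposure of HEK293T cells expressing luciferase-tagged ATAD5 at 37C; live-cell protease activity is read by fluorescence after 30 min of CellTiter-Fluor.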

The nature of assay [4]: qHTS assay for small molecule disruptors of the mitochondrial membrane potential - cell viability (AID 720634; calls by dose curve; further: nearly all actives have a fitted effect of over 20% in size; further: potency means the concentration at half of the fitted maximal effect). In short, it runs like this: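 In this qHTS format, HepG2 cells plated overnight were pinned with compound, incubated 1 hr, and assayed for ATP luminescence with CellTiter-Glo after m-MPI dye addition.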
Assay [5] in a line: qHTS assay to test for compound auto fluorescence at 590 nm (red) in HepG2 cells (AID 720674). In short, it runs like this:
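Intrinsic compound fluorescence in the red window (Ex/Em 540/590 nm) is measured in attached HepG2 cells exposed for 1 hr, DMSO vehicle as baseline, benchmarked to Rose Bengal sodium.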

Assay [6] is described as follows: qHTS assay to test for compound auto fluorescence at 535 nm (green) in HepG2 cells (AID 720675).
Assay [7] in a line: qHTS assay to test for compound auto fluorescence at 460 nm (blue) in HEK293 cells (AID 720678). In outline: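 Blue-channel (Ex/Em 405/460 nm) intensity measured in HEK293 cultures after overnight compound exposure at 37C; signal expressed relative to triamterene. Cells plated 2,000 per well in 10% dialyzed FBS medium and allowed 4-5 hr to attach.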
Assay [8] can be described thus: qHTS assay to test for compound auto fluorescence at 590 nm (red) in HEK293 cells (AID 720679). In short, it runs like this:
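Red-channel autofluorescence (Ex/Em 540/590 nm; Rose Bengal sodium reference) was measured after overnight 37C, 5% CO2 exposure of attached HEK293 cells, 2,000 per well in medium with 10% dialyzed FBS.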

Assay [9] is described as follows: qHTS assay to test for compound auto fluorescence at 460 nm (blue) in HEK293 cell free culture (AID 720681). In short, it runs like this: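 Test compounds were pinned into cell-free culture medium (DMEM with 10% FBS) and fluorescence was read directly at Ex/Em 405/460 nm. Signals were expressed as fluorescence equivalents of triamterene, with DMSO vehicle as control.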

The nature of assay [10]: qHTS assay to test for compound auto fluorescence at 535 nm (green) in HEK293 cell free culture (AID 720682). In outline: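 Cell-free medium (DMEM, 10% FBS) receives compound or DMSO by pintool. Plate read directly at Ex 485/Em 535 nm. Signal converted to fluorescein equivalency.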
Assay [11] can be described thus: qHTS assay to test for compound auto fluorescence at 590 nm (red) in HEK293 cell free culture (AID 720683). In short, it runs like this:
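Tox21 10K library compounds were pinned into cell-free DMEM with 10% FBS and fluorescence was read at excitation 540 nm. Activity is expressed as Rose Bengal sodium equivalency.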

Assay [12] in a line: qHTS assay to test for compound auto fluorescence at 590 nm (red) in HepG2 cell free culture (AID 720684). In short, it runs like this: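 Ex 540 / Em 590 nm read of compound in cell-free MEM (10% FBS). Rose Bengal sodium reference.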
Assay [13] is described as follows: qHTS assay to test for compound auto fluorescence at 535 nm (green) in HepG2 cell free culture (AID 720686).
The nature of assay [14]: qHTS assay to test for compound auto fluorescence at 460 nm (blue) in HepG2 cells (AID 720687). In short, it runs like this:
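Cells (2,000/well in MEM with 10% FBS) attached overnight at 37 C, then were exposed to compound or DMSO for 1 hr at 37 C, 5% CO2. Fluorescence read at Ex/Em 405/460 nm, expressed as triamterene-equivalent signal.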

Assay [15] concerns the target Glucocorticoid receptor (Homo sapiens) (UniProt P04150). Nature of the assay: qHTS assay to identify small molecule agonists of the glucocorticoid receptor (GR) signaling pathway (AID 720691; active means well fitted activation curve with a large enough effect in the signal ratio in the repeat runs, not every such curve was filed as active; the % refers to the signal ratio). The settings on record: GR-bla HeLa, beta-lactamase reporter ratio, 18 h; activation: at 62.4 µM (top of the series). In short, it runs like this: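 Measures GR pathway activation through a GRE-beta-lactamase reporter stably integrated in HeLa cells, with 18 h compound treatment at 37 C and fluorescence detection using a FRET substrate.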

For assay [16] the target is unchanged. Nature of the assay: qHTS assay to identify small molecule antagonists of the glucocorticoid receptor (GR) signaling pathway (AID 720692; active means well fitted inhibition curve with a large enough effect in the signal ratio in the repeat runs, not every such curve was filed as active; the % refers to the signal ratio). In short, it runs like this: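 Tox21 10K library screened in concentration-response for blockade of dexamethasone (5 nM final)-induced GRE-bla reporter activity in HeLa cells; 18 h treatment, fluorescence read.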
The nature of assay [17]: qHTS assay for small molecule disruptors of the mitochondrial membrane potential (AID 720635). Further: potency means the concentration at half of the fitted maximal effect. In outline:
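HepG2 cells (2,000/well) attached overnight at 37C, then took compound for 1 hr at 37C, 5% CO2. Mito-MPS dye was added for 30 min; fluorescence was read at 490/535 nm (monomers) and 540/590 nm (aggregates).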

Assay [18] is described as follows: qHTS assay to test for compound auto fluorescence at 460 nm (blue) in HepG2 cell free culture (AID 720685). In outline:
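Cell-free plates of MEM plus 10% FBS received 23 nL compound or DMSO vehicle; blue-channel (405/460 nm) intensity scored against triamterene as reference fluorophore.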

A short description of assay [19]: qHTS assay to test for compound auto fluorescence at 535 nm (green) in HEK293 cells (AID 720680).

“And” between values parts separate entries of the source, which are not always exact repeats. Equal values may be shown once. Records with an inconclusive call do not appear. The source holds several records for some structures; these can differ, active in one and inactive in another. The source made the active and inactive calls. Unless noted, the call rests on the fitted dose curve; in most records, active means well fitted curve in the direction sought with a large enough effect in the repeat runs; inconclusive means weak or mixed curves; inactive means no such curve, though single readings can be large; an effect the other way counts as inactive or inconclusive.

Glucocorticoid receptor (Homo sapiens), sequence (P04150 whole entry, looked up): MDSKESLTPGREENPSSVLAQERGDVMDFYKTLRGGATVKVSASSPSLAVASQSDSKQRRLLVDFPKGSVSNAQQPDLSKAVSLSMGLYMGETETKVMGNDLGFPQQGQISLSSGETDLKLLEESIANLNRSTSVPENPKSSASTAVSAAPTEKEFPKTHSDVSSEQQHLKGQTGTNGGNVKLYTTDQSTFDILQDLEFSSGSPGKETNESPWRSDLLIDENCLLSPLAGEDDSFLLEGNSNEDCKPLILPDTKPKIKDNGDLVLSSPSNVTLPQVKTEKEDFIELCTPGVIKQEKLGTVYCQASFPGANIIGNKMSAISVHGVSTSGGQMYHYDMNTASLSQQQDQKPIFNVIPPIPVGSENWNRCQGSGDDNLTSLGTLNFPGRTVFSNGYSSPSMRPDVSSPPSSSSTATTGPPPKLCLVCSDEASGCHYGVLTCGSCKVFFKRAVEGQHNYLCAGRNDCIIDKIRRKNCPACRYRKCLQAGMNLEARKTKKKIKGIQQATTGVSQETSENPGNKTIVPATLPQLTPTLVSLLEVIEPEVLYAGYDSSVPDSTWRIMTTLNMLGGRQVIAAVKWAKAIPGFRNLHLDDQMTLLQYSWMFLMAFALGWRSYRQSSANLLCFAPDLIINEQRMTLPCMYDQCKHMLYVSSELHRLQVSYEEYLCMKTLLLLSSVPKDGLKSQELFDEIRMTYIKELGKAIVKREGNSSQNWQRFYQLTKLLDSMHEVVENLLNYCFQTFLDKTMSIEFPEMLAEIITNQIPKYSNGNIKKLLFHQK

With `CCO[Si](CCCSSSSCCC[Si](OCC)(OCC)OCC)(OCC)OCC`, the Potency entry in [1], in assay [2], in assay [3], in assay [4], in [5] and in assay [6] was “inactive” in each case. The Potency entry in assay [7], in [8], in assay [9], in assay [10], in [11] and in assay [12] was “inactive” in each case. In addition, the Potency entry in assay [13], in assay [14], in assay [15] and in assay [16] was “inactive” each time.

With `c1cc2c3c(c1)ccc1cccc(c13)C2`, the Potency entry in [1], in assay [2], in assay [3], in [5], in [6] and in assay [7] was “inactive” throughout. Moreover, the Potency result in [8], in assay [9], in assay [10], in assay [11], in assay [12] and in assay [18] was “inactive” throughout. Moreover, the Potency result in assay [13], in assay [14] and in [15] was “inactive” in each case. The Potency in assay [17] was 62.4 µM (active).

Turning to `CC(C)(c1cc(Br)c(O)c(Br)c1)c1cc(Br)c(O)c(Br)c1`, the Potency result in assay [1], in [5], in [6], in assay [7], in assay [8] and in [19] was “inactive” throughout. The Potency result in [9], in assay [10], in assay [11], in assay [12], in assay [18] and in assay [13] was “inactive” in each case. Also, the Potency entry in assay [14] is “inactive”. Besides, the Potency was 60.9 µM (active) and 24.3 µM (active) and 23 µM (active) in assay [2]; “inactive and 60.9 µM (active)” in assay [4]; 4.84 µM (active) and 7.67 µM (active) and 1.83 µM (active) in [17].

Regarding `Nc1ncnc2c1ncn2[C@@H]1O[C@H](COP(=O)(O)O)[C@@H](O)[C@H]1O`, the Potency entry in [1], in [2], in assay [3], in [4], in assay [5] and in assay [6] was “inactive” throughout. Moreover, the Potency result in [7], in assay [8], in [19], in assay [9], in assay [10] and in assay [12] was “inactive” throughout. Further, the Potency entry in assay [18], in [13] and in assay [14] was “inactive” throughout.

Consider `CC(NCCC(c1ccccc1)c1ccccc1)c1ccccc1` (configuration not stated), for which the Potency result in assay [1], in [4], in assay [5], in [7], in [8] and in assay [19] was “inactive” in each case. Further, the Potency entry in assay [9], in assay [10], in [11], in assay [12], in [13] and in assay [14] was “inactive” throughout. Also, the figures for the Potency in assay [2] and in [17] were 29.8 µM (active) and 8.8 µM (active), respectively.

As to `Cc1c(C)n(Cc2ccccc2)c2ccc(C(=O)OCCN(C)C)cc12`, the Potency result in [1], in assay [2], in assay [3], in assay [4], in [5] and in [7] was “inactive” each time. The Potency entry in assay [8], in assay [19], in assay [9], in assay [10], in [11] and in assay [18] was “inactive” in each case. Besides, the Potency result in [13], in assay [14] and in [15] was “inactive” in each case.

On to `COc1cc(C=C2CCC/C(=C\c3ccc(O)c(OC)c3)C2=O)ccc1O`, for which the Potency entry in assay [1], in assay [5], in assay [6], in assay [7], in assay [8] and in assay [19] was “inactive” in each case. In addition, the Potency result in assay [9], in [10], in assay [11], in assay [12], in assay [13] and in assay [14] was “inactive” in each case. The Potency is 16.8 µM (active) in [2], 23.7 µM (active) in [3] and 4.95 µM (active) in assay [17].
